What all share (assay): DAPPL (digital affinity profiling via proximity ligation, sequencing); 10 mM Tris-HCl pH 7.5, 50 mM NaCl, 1 mM DTT, 4% glycerol, room temperature, 30 min; GST-TFs on glutathione beads, 16-mer random dsDNA library, 0.1% formaldehyde crosslink after washing; high values mean tight binding
Holding throughout (conditions): protein: recombinant; tags: N-terminal GST; dsDNA, one strand shown

For one assay, the target named is T1, FEV (Homo sapiens, UniProt Q99581 1-238).
T1 sequence: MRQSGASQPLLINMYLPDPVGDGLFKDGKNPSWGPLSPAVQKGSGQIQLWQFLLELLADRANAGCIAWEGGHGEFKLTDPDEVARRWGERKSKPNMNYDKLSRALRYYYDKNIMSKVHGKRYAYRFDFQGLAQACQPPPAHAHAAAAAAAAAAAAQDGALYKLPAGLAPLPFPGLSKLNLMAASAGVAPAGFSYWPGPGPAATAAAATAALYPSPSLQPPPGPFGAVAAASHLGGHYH
An outline of the steps: (§1)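 Binding signal is given per hexamer as its read frequency for a factor divided by its frequency in the tag-only sample. GST-fused human transcription factors were expressed in yeast, captured on glutathione beads, barcoded with DNA and pooled with that sample, then incubated with 200 nmole of a 16-mer random double-stranded DNA library in Tris/NaCl/DTT/glycerol buffer for 30 min at room temperature. The pools were then washed, crosslinked, proximity-ligated, amplified by PCR and sequenced on an Illumina NextSeq500.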

The target of another assay is ETV5 (Homo sapiens, UniProt P41161 1-510). The procedure, abridged: as §1
The next assay has as its target T2, SPIC (Homo sapiens, UniProt Q8N5J4 1-248).
T2 sequence: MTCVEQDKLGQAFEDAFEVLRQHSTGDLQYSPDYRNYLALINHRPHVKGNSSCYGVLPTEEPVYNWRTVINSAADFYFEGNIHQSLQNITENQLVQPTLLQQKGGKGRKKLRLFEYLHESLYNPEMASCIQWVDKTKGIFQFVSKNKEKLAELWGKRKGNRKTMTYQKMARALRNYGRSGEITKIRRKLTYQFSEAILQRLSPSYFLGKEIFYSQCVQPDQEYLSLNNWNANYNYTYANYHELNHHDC
The procedure, abridged: as §1

The next assay deals with ELF4 (Homo sapiens, UniProt Q99607 1-663). An outline of the steps:
as §1

The target of a further assay is T3, ELK4 (Homo sapiens, UniProt P28324-2 1-405).
T3 sequence: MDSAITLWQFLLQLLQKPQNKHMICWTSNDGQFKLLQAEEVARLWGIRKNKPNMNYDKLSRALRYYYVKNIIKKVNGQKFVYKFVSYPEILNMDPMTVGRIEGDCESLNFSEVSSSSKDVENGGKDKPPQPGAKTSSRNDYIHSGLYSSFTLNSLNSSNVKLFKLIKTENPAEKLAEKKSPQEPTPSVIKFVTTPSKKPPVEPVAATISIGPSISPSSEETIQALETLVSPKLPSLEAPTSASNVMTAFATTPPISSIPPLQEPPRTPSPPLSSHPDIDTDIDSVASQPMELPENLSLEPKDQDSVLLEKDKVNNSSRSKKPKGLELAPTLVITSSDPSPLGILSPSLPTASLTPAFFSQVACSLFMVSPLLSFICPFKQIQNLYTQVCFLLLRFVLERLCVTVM
An outline of the steps:
as §1

A further assay addresses T4, ETV2 (Homo sapiens, UniProt O00321 1-342).
T4 sequence: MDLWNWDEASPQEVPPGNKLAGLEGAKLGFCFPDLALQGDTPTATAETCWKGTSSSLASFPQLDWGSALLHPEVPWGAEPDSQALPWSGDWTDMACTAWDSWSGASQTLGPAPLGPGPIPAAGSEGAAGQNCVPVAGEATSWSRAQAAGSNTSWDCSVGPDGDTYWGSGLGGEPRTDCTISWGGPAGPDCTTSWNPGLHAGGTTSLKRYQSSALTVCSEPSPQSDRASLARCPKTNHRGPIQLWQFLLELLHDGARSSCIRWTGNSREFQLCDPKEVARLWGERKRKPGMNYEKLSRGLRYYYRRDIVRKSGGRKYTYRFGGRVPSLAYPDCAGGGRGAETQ
An outline of the steps:
as §1

For a further assay, the target named is T5, ELF3 (Homo sapiens, UniProt P78545 1-371).
T5 sequence: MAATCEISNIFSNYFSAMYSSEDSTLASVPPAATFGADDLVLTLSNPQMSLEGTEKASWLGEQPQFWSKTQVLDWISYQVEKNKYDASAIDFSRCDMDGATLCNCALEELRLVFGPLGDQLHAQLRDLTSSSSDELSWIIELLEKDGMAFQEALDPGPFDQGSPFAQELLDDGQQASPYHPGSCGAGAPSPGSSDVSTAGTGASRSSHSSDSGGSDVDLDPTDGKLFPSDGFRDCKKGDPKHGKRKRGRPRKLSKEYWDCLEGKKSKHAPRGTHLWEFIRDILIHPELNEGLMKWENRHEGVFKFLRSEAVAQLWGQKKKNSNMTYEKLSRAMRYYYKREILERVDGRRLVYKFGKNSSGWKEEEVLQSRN
An outline of the steps: as §1

The target in a further assay is CRX (Homo sapiens, UniProt O43186 1-299). The procedure, abridged: as §1
Another assay has as its target ETV1 (Homo sapiens, UniProt P50549 1-477). The procedure, abridged: as §1

Chain of ELF4 (Q99607 whole entry): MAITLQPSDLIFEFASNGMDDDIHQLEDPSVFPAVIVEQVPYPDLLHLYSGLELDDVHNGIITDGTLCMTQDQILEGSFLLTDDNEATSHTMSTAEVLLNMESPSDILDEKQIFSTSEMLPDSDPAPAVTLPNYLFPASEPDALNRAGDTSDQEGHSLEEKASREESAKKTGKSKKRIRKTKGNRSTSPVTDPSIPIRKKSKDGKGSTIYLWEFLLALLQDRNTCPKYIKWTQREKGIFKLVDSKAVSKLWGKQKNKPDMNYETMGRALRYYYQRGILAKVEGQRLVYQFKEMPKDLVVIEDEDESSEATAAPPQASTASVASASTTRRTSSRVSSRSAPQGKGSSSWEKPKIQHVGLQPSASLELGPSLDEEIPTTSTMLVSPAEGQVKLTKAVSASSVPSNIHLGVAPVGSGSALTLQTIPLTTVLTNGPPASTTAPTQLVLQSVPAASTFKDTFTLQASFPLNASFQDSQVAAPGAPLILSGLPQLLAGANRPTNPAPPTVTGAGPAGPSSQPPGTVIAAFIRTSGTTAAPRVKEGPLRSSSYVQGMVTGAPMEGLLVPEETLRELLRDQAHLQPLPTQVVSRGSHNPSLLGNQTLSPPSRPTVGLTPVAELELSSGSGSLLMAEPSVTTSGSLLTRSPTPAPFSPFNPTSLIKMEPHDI
Chain of CRX (O43186 whole entry): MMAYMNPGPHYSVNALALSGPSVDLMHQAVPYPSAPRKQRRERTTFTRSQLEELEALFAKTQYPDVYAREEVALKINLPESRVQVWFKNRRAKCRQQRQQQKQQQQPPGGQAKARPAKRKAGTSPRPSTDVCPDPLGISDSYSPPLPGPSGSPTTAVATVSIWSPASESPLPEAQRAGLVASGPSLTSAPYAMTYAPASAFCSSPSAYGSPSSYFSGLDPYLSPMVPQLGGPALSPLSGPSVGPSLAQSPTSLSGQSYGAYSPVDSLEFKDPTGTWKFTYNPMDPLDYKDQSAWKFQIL
Chain of ETV5 (P41161 whole entry): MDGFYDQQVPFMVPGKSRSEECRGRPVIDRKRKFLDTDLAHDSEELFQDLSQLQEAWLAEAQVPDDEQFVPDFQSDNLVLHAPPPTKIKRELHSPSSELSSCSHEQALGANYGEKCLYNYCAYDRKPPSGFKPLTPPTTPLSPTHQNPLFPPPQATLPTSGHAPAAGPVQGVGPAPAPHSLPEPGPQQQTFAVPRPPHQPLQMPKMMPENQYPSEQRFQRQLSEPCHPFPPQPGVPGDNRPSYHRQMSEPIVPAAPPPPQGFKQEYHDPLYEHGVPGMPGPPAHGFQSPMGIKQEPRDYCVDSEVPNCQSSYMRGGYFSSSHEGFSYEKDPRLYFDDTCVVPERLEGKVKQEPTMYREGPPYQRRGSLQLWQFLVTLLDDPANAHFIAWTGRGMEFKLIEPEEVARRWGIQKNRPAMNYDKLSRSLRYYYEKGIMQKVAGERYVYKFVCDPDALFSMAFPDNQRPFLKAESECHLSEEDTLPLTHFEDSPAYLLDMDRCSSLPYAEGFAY
Chain of ETV1 (P50549 whole entry): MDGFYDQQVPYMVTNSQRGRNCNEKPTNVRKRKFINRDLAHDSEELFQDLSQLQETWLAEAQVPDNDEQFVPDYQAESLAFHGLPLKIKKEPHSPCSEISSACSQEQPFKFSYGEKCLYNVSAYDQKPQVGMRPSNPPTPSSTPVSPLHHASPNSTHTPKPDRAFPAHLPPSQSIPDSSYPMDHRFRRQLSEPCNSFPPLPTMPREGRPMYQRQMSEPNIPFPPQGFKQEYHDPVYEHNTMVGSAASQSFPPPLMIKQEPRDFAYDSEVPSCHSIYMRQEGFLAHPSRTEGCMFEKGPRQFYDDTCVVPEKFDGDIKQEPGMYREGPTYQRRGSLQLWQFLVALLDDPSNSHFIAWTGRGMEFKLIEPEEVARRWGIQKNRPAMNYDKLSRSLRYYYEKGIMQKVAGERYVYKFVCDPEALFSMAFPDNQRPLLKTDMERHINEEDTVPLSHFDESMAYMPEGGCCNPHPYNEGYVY

Take TACCGC: the binding signal in the assay with FEV was 1.13 fold enrichment (6-mer frequency, TF over GST control); with ETV5 it was 1.06 fold enrichment (6-mer frequency, TF over GST control); in the assay with SPIC, 1.15 fold enrichment (6-mer frequency, TF over GST control); in the assay with ELF4 it was 1.1 fold enrichment (6-mer frequency, TF over GST control); with ELK4, 1.14 fold enrichment (6-mer frequency, TF over GST control); with ETV2 it was 1.16 fold enrichment (6-mer frequency, TF over GST control). The binding signal with ELF3 was 1.23 fold enrichment (6-mer frequency, TF over GST control); with CRX, 1.03 fold enrichment (6-mer frequency, TF over GST control); in the assay with ETV1, 1.06 fold enrichment (6-mer frequency, TF over GST control).
Turning to TGCAAT, the binding signal was 1.2 fold enrichment (6-mer frequency, TF over GST control) with FEV; 1.21 fold enrichment (6-mer frequency, TF over GST control) with ETV5; 1.14 fold enrichment (6-mer frequency, TF over GST control) in the assay with SPIC; 1.2 fold enrichment (6-mer frequency, TF over GST control) with ELF4; 1.28 fold enrichment (6-mer frequency, TF over GST control) in the assay with ELK4; 1.04 fold enrichment (6-mer frequency, TF over GST control) with ETV2. In addition, the binding signal with ELF3 is 1.24 fold enrichment (6-mer frequency, TF over GST control); with CRX, 1.03 fold enrichment (6-mer frequency, TF over GST control); with ETV1, 1.26 fold enrichment (6-mer frequency, TF over GST control).
As to TTGCAG, the binding signal with FEV was 1.08 fold enrichment (6-mer frequency, TF over GST control); with ETV5, 1.13 fold enrichment (6-mer frequency, TF over GST control); with SPIC, 1.05 fold enrichment (6-mer frequency, TF over GST control); with ELF4, 1.09 fold enrichment (6-mer frequency, TF over GST control); with ELK4 it was 1.29 fold enrichment (6-mer frequency, TF over GST control); in the assay with ETV2 it was 1.17 fold enrichment (6-mer frequency, TF over GST control). For the same sequence, the binding signal with ELF3 was 1.13 fold enrichment (6-mer frequency, TF over GST control); with CRX, 1.1 fold enrichment (6-mer frequency, TF over GST control); with ETV1, 1.07 fold enrichment (6-mer frequency, TF over GST control).
As to TTGGGC, the binding signal was 1.13 fold enrichment (6-mer frequency, TF over GST control) in the assay with FEV; 1.12 fold enrichment (6-mer frequency, TF over GST control) with ETV5; 1.07 fold enrichment (6-mer frequency, TF over GST control) in the assay with SPIC; 1.1 fold enrichment (6-mer frequency, TF over GST control) with ELF4; 1.05 fold enrichment (6-mer frequency, TF over GST control) with ELK4; 1.15 fold enrichment (6-mer frequency, TF over GST control) with ETV2. In addition, the binding signal is 1.18 fold enrichment (6-mer frequency, TF over GST control) with ELF3; 1.03 fold enrichment (6-mer frequency, TF over GST control) with CRX; 1.13 fold enrichment (6-mer frequency, TF over GST control) in the assay with ETV1.
Turning to TACCCA, the binding signal with FEV was 1.03 fold enrichment (6-mer frequency, TF over GST control); in the assay with ETV5 it was 1.11 fold enrichment (6-mer frequency, TF over GST control); with SPIC it was 1.08 fold enrichment (6-mer frequency, TF over GST control); in the assay with ELF4 it was 1.08 fold enrichment (6-mer frequency, TF over GST control); with ELK4, 1.02 fold enrichment (6-mer frequency, TF over GST control); with ETV2 it was 1.12 fold enrichment (6-mer frequency, TF over GST control). The binding signal with ELF3 is 1.18 fold enrichment (6-mer frequency, TF over GST control); in the assay with CRX it was 1.08 fold enrichment (6-mer frequency, TF over GST control); with ETV1, 1.03 fold enrichment (6-mer frequency, TF over GST control).
For CTCAGT, the binding signal is 1.12 fold enrichment (6-mer frequency, TF over GST control) in the assay with FEV; 1.14 fold enrichment (6-mer frequency, TF over GST control) with ETV5; 1.24 fold enrichment (6-mer frequency, TF over GST control) with SPIC; 1.21 fold enrichment (6-mer frequency, TF over GST control) in the assay with ELF4; 1.19 fold enrichment (6-mer frequency, TF over GST control) with ELK4; 1.2 fold enrichment (6-mer frequency, TF over GST control) with ETV2. Besides, the binding signal with ELF3 was 1.35 fold enrichment (6-mer frequency, TF over GST control); in the assay with CRX it was 1.08 fold enrichment (6-mer frequency, TF over GST control); in the assay with ETV1, 1.12 fold enrichment (6-mer frequency, TF over GST control).
With CTGACC, the binding signal in the assay with FEV was 1.43 fold enrichment (6-mer frequency, TF over GST control); with ETV5 it was 1.32 fold enrichment (6-mer frequency, TF over GST control); with SPIC, 1.37 fold enrichment (6-mer frequency, TF over GST control); with ELF4 it was 1.41 fold enrichment (6-mer frequency, TF over GST control); with ELK4, 1.31 fold enrichment (6-mer frequency, TF over GST control); in the assay with ETV2, 1.46 fold enrichment (6-mer frequency, TF over GST control). For the same sequence, the binding signal was 1.51 fold enrichment (6-mer frequency, TF over GST control) with ELF3; 1.01 fold enrichment (6-mer frequency, TF over GST control) with CRX; 1.43 fold enrichment (6-mer frequency, TF over GST control) with ETV1.

The values above are taken from article PMC7862700, “An all-to-all approach to the identification of sequence-specific readers for epigenetic DNA modifications on cytosine”.
